Results on one compound are retold here after ChEMBL document CHEMBL2218924, “A broad activity screen in support of a chemogenomic map for kinase signalling research and drug discovery” (Biochem J, 2013).

SMILES strings stand for the structures.

Test [1] addresses Tyrosine-protein kinase SYK (Homo sapiens) (UniProt P43405). As to conditions: at 10 µM.
Test [2] has as its target T1, Mitogen-activated protein kinase kinase kinase 7 (Homo sapiens) (UniProt O43318).
T1 sequence (whole entry): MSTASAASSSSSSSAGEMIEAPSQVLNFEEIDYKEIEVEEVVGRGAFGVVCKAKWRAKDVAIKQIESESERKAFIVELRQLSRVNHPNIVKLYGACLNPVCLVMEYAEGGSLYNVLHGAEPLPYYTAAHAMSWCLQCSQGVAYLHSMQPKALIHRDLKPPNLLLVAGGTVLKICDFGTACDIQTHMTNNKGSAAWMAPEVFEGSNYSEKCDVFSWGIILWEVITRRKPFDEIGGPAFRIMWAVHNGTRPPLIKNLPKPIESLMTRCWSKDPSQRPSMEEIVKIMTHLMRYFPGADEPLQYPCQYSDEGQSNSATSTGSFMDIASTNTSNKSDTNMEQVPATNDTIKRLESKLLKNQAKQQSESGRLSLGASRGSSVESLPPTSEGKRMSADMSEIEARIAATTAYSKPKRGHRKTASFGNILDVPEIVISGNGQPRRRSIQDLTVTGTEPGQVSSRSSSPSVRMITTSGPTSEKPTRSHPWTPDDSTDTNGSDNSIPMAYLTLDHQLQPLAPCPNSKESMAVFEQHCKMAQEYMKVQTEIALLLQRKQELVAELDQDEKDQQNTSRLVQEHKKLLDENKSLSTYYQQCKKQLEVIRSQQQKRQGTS
The note with it: at 1 µM.

Test [3] deals with T1, Mitogen-activated protein kinase kinase kinase 7 (Homo sapiens). The note with it: at 10 µM.
In test [4] the target is T2, Serine/threonine-protein kinase TAO1 (Homo sapiens) (UniProt Q7L7X3).
T2 sequence (whole entry): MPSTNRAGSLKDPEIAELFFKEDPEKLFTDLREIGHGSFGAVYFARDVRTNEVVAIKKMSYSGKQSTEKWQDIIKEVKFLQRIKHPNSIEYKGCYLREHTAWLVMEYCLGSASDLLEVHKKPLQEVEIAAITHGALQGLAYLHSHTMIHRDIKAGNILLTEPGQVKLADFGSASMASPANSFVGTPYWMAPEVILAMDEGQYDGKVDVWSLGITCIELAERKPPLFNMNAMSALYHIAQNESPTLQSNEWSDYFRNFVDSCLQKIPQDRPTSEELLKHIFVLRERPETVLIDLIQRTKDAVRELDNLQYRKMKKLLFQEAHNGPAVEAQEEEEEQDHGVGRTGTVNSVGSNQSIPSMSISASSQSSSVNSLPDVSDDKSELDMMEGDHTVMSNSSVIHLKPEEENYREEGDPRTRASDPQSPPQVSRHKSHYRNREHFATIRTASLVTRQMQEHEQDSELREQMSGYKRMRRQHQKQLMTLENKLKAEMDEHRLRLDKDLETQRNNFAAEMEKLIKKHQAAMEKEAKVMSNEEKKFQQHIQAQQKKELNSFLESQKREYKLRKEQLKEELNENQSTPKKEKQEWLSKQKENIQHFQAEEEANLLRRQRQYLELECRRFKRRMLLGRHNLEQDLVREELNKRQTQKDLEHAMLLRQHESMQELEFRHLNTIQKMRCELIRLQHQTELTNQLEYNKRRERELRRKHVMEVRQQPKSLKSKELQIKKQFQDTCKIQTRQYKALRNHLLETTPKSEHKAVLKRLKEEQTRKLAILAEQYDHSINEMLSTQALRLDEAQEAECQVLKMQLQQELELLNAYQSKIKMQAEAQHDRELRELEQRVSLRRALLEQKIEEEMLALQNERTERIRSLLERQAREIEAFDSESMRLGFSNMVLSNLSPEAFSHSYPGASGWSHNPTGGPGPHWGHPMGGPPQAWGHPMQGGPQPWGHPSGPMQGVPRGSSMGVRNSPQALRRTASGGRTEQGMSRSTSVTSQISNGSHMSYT
The note with it: at 1 µM.

Test [5] concerns the target T2, Serine/threonine-protein kinase TAO1 (Homo sapiens). As to conditions: at 10 µM.
The target in test [6] is T3, Serine/threonine-protein kinase TAO2 (Homo sapiens) (UniProt Q9UL54).
T3 sequence (whole entry): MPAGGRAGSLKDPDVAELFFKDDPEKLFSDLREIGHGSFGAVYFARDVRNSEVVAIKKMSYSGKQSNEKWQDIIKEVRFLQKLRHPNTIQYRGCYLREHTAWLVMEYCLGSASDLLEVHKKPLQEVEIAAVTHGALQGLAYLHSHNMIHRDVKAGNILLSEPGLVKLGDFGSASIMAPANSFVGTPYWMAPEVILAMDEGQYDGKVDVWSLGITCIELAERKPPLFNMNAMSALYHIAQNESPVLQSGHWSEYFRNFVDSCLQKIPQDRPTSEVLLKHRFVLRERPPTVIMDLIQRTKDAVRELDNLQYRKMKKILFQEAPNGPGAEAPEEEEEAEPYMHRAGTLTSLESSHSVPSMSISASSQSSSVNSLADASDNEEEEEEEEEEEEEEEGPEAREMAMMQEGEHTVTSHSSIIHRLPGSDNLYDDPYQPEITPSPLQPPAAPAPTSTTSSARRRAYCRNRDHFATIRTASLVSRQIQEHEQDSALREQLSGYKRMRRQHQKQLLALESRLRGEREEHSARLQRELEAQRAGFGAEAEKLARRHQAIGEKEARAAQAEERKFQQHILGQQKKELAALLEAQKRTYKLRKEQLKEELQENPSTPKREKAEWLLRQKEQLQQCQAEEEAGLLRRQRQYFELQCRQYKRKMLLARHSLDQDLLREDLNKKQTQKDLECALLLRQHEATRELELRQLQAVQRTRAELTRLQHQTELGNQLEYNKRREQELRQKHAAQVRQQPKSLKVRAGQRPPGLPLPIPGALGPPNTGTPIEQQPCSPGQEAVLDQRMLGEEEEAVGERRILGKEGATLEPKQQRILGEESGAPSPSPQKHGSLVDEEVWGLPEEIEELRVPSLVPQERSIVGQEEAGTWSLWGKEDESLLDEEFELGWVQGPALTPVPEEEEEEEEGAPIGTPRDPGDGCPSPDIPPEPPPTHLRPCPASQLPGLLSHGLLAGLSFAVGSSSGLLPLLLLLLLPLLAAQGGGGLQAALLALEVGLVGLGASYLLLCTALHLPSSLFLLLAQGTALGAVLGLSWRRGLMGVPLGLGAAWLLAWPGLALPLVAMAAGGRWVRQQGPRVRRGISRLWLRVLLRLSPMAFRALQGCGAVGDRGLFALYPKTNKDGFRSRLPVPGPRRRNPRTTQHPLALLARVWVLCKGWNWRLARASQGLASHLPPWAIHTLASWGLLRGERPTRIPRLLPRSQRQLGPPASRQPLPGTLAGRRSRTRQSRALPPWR
As to conditions: at 1 µM.

Test [7] has as its target T3, Serine/threonine-protein kinase TAO2 (Homo sapiens). As to conditions: at 10 µM.
Test [8] addresses T4, Serine/threonine-protein kinase TAO3 (Homo sapiens) (UniProt Q9H2K8).
T4 sequence (whole entry): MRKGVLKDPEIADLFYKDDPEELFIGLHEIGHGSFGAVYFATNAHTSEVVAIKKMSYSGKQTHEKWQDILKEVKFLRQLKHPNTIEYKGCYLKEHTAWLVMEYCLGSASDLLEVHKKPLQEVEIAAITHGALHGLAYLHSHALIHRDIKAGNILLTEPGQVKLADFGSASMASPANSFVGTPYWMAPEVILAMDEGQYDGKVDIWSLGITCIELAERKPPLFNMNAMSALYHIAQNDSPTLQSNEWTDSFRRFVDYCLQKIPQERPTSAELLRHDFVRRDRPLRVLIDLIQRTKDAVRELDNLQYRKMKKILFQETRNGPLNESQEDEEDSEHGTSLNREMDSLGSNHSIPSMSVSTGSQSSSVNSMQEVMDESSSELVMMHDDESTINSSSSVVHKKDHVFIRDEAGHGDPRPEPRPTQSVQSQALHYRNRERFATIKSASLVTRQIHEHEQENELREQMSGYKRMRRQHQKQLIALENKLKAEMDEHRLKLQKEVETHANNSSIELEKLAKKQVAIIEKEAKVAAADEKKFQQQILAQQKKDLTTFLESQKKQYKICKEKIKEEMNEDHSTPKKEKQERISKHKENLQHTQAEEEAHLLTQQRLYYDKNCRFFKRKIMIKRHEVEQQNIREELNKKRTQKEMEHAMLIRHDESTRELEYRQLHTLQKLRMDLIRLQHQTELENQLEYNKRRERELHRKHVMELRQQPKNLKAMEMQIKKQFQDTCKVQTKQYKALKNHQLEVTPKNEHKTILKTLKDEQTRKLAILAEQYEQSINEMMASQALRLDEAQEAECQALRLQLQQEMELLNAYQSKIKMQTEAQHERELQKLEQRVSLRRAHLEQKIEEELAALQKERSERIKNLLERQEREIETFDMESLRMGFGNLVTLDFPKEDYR
The note with it: at 1 µM.

The target in test [9] is T4, Serine/threonine-protein kinase TAO3 (Homo sapiens). As to conditions: at 10 µM.
The target in test [10] is T5, Serine/threonine-protein kinase TBK1 (Homo sapiens) (UniProt Q9UHD2).
T5 sequence (whole entry): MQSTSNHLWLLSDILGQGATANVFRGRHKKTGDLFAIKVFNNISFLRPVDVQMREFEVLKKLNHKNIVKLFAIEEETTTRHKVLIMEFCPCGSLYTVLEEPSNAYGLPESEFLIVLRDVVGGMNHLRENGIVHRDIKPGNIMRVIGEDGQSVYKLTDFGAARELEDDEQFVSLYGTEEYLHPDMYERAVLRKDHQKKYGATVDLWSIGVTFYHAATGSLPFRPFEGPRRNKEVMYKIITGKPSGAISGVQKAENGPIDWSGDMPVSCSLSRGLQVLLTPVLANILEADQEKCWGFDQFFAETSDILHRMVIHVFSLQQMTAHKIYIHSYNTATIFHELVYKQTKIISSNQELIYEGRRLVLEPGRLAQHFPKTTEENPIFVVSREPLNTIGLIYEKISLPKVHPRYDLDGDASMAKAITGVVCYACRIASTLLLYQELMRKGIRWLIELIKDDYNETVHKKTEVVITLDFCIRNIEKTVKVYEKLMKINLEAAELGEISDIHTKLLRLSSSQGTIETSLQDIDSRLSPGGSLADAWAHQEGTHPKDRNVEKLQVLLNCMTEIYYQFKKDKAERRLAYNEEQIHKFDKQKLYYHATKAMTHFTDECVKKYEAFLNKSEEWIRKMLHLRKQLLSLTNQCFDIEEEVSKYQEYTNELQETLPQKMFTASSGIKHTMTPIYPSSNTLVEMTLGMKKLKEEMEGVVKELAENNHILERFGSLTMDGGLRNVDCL
The note with it: at 1 µM.

With `CO[C@H]1[C@@H](OC)C[C@H](C)[C@@H](OC)C2=CC(=O)C=C(NC(=O)/C(C)=C/C=C/[C@H](OC)[C@@H](OC(N)=O)/C(C)=C/[C@@H]1C)C2=O`, the residual activity in [1] worked out at 87%; in [2], 96%; in test [3], 94%; in [4], 98%; in [5] it was 89%; in test [6], 99%. Further, the residual activity in [7] worked out at 93%; in [8], 107%; in test [9], 95%; in [10], 77%.
